# Experiments:
# Assay in all cases: DAPPL (digital affinity profiling via proximity ligation, sequencing); 10 mM Tris-HCl pH 7.5, 50 mM NaCl, 1 mM DTT, 4% glycerol, room temperature, 30 min; GST-TFs on glutathione beads, 16-mer random dsDNA library, 0.1% formaldehyde crosslink after washing; high values mean tight binding
# [1] = target: T1, ELK1 (Homo sapiens, UniProt P19419 1-428); details: protein: recombinant; tags: N-terminal GST; dsDNA, one strand shown
# T1 sequence: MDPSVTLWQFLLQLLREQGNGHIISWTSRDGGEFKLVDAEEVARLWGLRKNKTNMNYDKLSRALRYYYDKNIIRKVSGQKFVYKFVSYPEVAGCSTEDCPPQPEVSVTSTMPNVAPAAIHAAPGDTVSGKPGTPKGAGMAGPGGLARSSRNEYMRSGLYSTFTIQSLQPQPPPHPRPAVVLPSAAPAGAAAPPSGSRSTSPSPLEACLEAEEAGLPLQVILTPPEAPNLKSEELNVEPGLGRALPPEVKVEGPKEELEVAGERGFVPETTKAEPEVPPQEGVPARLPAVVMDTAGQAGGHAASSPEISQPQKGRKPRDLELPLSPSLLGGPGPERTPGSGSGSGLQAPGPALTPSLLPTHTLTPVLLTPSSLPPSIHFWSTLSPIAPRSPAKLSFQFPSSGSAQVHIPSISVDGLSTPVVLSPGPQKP
# How it was run: (§1)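 Binding signal is each hexamer's read frequency for a factor divided by its frequency in the tag-only sample. The factors were GST-fused human transcription factors from yeast, captured on glutathione beads, DNA-barcoded and pooled with that sample. Pools were incubated with 200 nmole of a random double-stranded 16-mer DNA library in Tris/NaCl/DTT/glycerol buffer at room temperature for 30 min, then washed, crosslinked with 0.1% formaldehyde, proximity-ligated with BsaI/T4 ligase (1 h, 37 °C), PCR-amplified and sequenced on an Illumina NextSeq500.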
# [2] = target: T2, EHF (Homo sapiens, UniProt Q9NZC4 1-300); details: protein: recombinant; tags: N-terminal GST; dsDNA, one strand shown
# T2 sequence: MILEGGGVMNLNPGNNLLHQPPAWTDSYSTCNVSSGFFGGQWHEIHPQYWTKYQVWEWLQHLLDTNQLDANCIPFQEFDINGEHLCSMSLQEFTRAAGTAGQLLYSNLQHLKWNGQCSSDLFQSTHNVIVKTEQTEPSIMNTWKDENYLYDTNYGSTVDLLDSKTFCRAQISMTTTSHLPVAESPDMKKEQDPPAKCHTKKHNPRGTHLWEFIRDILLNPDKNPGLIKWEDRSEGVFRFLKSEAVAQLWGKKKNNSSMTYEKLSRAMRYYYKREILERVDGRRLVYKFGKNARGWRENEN
# How it was run: as §1
# [3] = target: T3, ELK3 (Homo sapiens, UniProt P41970 1-407); details: protein: recombinant; tags: N-terminal GST; dsDNA, one strand shown
# T3 sequence: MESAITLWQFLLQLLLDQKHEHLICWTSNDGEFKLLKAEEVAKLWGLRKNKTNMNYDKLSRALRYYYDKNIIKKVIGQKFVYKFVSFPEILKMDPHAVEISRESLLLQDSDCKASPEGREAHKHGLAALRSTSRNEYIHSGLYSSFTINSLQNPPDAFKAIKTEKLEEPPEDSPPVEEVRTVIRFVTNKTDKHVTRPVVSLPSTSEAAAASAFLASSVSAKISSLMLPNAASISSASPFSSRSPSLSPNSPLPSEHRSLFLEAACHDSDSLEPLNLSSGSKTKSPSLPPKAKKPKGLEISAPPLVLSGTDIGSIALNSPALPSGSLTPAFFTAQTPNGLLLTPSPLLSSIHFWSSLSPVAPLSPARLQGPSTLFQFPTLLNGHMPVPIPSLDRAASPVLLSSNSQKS
# How it was run: as §1
# [4] = target: HSF1 (Homo sapiens, UniProt Q00613 1-529); details: protein: recombinant; tags: N-terminal GST; chain copies: 3; dsDNA, one strand shown
# Chain of HSF1 (Q00613 whole entry): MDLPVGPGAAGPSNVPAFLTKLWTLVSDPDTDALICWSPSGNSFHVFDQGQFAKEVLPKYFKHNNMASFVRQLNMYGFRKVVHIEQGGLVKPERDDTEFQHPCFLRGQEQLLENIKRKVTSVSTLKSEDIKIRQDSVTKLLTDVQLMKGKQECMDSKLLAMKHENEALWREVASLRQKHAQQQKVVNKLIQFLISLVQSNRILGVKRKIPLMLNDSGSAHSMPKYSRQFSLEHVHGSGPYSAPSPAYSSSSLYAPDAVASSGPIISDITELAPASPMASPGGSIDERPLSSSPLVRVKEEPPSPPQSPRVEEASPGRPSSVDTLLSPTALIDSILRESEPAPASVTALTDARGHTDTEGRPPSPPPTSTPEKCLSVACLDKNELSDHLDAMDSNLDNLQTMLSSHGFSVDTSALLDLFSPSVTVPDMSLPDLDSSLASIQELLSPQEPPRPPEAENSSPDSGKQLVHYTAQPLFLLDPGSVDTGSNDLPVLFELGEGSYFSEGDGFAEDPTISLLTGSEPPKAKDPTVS
# How it was run: as §1
# [5] = target: T4, SPIC (Homo sapiens, UniProt Q8N5J4 1-248); details: protein: recombinant; tags: N-terminal GST; dsDNA, one strand shown
# T4 sequence: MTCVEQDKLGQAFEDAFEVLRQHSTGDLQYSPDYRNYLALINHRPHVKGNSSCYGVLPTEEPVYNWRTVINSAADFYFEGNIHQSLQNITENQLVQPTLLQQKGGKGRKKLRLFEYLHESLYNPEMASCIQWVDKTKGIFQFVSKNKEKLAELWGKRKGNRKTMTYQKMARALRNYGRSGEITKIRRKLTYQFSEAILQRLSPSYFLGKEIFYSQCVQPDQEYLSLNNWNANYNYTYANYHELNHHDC
# How it was run: as §1
# [6] = target: T5, ELK4 (Homo sapiens, UniProt P28324-2 1-405); details: protein: recombinant; tags: N-terminal GST; dsDNA, one strand shown
# T5 sequence: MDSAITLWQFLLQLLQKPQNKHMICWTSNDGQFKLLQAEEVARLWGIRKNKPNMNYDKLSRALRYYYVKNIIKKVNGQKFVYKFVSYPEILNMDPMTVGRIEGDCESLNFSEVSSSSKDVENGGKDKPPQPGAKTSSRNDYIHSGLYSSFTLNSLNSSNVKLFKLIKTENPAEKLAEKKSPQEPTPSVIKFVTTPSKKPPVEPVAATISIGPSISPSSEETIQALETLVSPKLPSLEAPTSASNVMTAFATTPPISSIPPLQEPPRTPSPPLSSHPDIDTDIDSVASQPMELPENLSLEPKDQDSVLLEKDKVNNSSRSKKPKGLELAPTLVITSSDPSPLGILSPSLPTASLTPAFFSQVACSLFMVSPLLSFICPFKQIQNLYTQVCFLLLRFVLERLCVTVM
# How it was run: as §1
# [7] = target: CRX (Homo sapiens, UniProt O43186 1-299); details: protein: recombinant; tags: N-terminal GST; dsDNA, one strand shown
# Chain of CRX (O43186 whole entry): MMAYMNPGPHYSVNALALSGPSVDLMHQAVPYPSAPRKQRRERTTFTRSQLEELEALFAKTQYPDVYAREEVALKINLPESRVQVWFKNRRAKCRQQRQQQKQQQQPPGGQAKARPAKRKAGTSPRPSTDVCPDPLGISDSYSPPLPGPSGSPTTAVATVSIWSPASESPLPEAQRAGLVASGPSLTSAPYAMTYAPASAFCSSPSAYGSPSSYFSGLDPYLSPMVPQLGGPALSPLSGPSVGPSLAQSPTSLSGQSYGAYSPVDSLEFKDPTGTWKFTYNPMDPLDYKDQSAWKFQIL
# How it was run: as §1
# [8] = target: T6, ELF3 (Homo sapiens, UniProt P78545 1-371); details: protein: recombinant; tags: N-terminal GST; dsDNA, one strand shown
# T6 sequence: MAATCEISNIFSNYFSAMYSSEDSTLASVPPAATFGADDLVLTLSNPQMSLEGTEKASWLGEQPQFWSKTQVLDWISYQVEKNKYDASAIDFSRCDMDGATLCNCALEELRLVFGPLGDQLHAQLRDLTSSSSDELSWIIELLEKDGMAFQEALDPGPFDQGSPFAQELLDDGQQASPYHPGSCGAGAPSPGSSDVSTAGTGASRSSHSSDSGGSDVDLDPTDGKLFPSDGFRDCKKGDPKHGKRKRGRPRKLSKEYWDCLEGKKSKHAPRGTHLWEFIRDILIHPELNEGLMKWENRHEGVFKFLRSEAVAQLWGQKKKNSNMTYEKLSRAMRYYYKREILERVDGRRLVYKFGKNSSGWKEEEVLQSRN
# How it was run: as §1
# [9] = target: T7, ERF (Homo sapiens, UniProt P50548 1-548); details: protein: recombinant; tags: N-terminal GST; dsDNA, one strand shown
# T7 sequence: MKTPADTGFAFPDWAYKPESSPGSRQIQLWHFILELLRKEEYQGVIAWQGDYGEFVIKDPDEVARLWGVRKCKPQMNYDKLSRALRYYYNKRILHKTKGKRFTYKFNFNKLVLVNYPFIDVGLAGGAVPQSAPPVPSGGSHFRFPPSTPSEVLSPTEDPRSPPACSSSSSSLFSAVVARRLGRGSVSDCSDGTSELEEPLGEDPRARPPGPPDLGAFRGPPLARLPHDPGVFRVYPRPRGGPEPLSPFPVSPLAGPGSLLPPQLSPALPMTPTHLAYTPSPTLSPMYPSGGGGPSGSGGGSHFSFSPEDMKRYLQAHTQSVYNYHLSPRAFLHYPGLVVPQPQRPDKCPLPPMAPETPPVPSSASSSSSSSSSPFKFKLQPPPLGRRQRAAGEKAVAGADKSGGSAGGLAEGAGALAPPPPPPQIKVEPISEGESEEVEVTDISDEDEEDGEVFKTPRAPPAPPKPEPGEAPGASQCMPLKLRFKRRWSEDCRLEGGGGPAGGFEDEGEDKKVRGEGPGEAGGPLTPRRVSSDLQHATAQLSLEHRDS
# How it was run: as §1
# [10] = target: T8, ETV3L (Homo sapiens, UniProt Q6ZN32 1-361); details: protein: recombinant; tags: N-terminal GST; dsDNA, one strand shown
# T8 sequence: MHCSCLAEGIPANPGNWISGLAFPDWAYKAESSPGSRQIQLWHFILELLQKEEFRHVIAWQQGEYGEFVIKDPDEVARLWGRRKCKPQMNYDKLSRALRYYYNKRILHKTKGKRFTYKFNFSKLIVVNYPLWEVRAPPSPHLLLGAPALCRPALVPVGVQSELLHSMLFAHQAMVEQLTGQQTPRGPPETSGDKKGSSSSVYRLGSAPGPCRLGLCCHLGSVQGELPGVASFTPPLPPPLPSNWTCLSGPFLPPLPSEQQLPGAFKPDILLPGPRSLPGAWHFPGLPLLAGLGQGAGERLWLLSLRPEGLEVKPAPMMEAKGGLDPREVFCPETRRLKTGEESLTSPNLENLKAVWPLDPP
# How it was run: as §1
# [11] = target: T9, ETS2 (Homo sapiens, UniProt P15036 1-469); details: protein: recombinant; tags: N-terminal GST; dsDNA, one strand shown
# T9 sequence: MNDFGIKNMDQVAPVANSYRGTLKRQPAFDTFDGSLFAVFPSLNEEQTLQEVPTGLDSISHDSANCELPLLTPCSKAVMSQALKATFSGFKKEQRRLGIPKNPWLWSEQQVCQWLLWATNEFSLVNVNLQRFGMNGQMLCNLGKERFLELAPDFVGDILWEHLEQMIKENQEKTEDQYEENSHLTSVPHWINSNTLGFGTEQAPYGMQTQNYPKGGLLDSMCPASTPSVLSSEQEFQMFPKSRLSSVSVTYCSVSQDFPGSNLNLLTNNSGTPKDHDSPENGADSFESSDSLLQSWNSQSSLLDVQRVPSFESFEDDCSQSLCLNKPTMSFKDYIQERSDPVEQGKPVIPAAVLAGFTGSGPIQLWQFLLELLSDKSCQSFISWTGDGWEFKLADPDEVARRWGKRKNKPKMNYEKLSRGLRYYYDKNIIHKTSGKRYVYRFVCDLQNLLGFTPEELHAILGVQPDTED
# How it was run: as §1
# [12] = target: T10, SPDEF (Homo sapiens, UniProt O95238 1-335); details: protein: recombinant; tags: N-terminal GST; dsDNA, one strand shown
# T10 sequence: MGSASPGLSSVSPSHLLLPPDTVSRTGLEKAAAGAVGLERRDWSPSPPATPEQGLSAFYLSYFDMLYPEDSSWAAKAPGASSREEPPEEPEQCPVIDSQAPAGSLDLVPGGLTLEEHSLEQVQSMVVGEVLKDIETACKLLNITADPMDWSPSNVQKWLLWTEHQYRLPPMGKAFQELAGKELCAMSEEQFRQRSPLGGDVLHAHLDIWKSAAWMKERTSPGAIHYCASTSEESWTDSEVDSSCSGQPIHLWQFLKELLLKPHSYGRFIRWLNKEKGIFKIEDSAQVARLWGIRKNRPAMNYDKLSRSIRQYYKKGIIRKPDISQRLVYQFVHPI
# How it was run: as §1
# [13] = target: SPI1 (Homo sapiens, UniProt P17947 1-270); details: protein: recombinant; tags: N-terminal GST; dsDNA, one strand shown
# How it was run: as §1
# [14] = target: T11, ETV3 (Homo sapiens, UniProt P41162-2 1-143); details: protein: recombinant; tags: N-terminal GST; dsDNA, one strand shown
# T11 sequence: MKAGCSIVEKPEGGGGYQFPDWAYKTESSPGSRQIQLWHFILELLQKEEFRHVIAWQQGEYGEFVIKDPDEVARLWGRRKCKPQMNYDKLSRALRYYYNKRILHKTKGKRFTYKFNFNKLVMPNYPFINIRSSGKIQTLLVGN
# How it was run: as §1
sequence,measurement,setting,value
TCCAGC,binding signal,[1],"1.03 fold enrichment (6-mer frequency, TF over GST control)"
same,binding signal,[2],"1.04 fold enrichment (6-mer frequency, TF over GST control)"
same,binding signal,[3],"1.07 fold enrichment (6-mer frequency, TF over GST control)"
same,binding signal,[4],"1.44 fold enrichment (6-mer frequency, TF over GST control)"
same,binding signal,[5],"1.06 fold enrichment (6-mer frequency, TF over GST control)"
same,binding signal,[6],"1.17 fold enrichment (6-mer frequency, TF over GST control)"
same,binding signal,[7],"1.08 fold enrichment (6-mer frequency, TF over GST control)"
GTAGAT,binding signal,[4],"1 fold enrichment (6-mer frequency, TF over GST control)"
same,binding signal,[5],"1.16 fold enrichment (6-mer frequency, TF over GST control)"
same,binding signal,[6],"1.01 fold enrichment (6-mer frequency, TF over GST control)"
same,binding signal,[8],"1.01 fold enrichment (6-mer frequency, TF over GST control)"
same,binding signal,[7],"1.07 fold enrichment (6-mer frequency, TF over GST control)"
same,binding signal,[9],"1.06 fold enrichment (6-mer frequency, TF over GST control)"
same,binding signal,[10],"1.09 fold enrichment (6-mer frequency, TF over GST control)"
same,binding signal,[11],"1.02 fold enrichment (6-mer frequency, TF over GST control)"
same,binding signal,[12],"1.04 fold enrichment (6-mer frequency, TF over GST control)"
GGGAAT,binding signal,[4],"1.09 fold enrichment (6-mer frequency, TF over GST control)"
GTGGAA,binding signal,[13],"1.15 fold enrichment (6-mer frequency, TF over GST control)"
same,binding signal,[4],"1.23 fold enrichment (6-mer frequency, TF over GST control)"
same,binding signal,[5],"1.02 fold enrichment (6-mer frequency, TF over GST control)"
same,binding signal,[6],"1.06 fold enrichment (6-mer frequency, TF over GST control)"
same,binding signal,[14],"1.02 fold enrichment (6-mer frequency, TF over GST control)"
